The nature of experiment [1]: Nuclear factor erythroid 2-related factor 2/antioxidant responsive element (Nrf2/ARE) small molecule agonists: qHTS cell viability counter screen in human keratinocytes (AID 1919968; active = well fitted curve in the direction sought with a large enough effect in the repeat runs; an effect the other way counts as inactive or inconclusive; note: nearly all actives have a fitted effect of over 55% in size; note: potency is the fitted concentration of half-maximal effect). In a few lines:
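CellTiter-Fluor fluorescence, read 1 h after reagent, gave viability in the same wells as the ARE-luciferase assay. KeratinoSens cells (1,500/well) had 23 h compound exposure at 37 C/5% CO2 following 5 h plating.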

Experiment [2] in a line: Nuclear factor erythroid 2-related factor 2/antioxidant responsive element (Nrf2/ARE) small molecule agonists: luciferase reporter gene qHTS assay in human keratinocytes (AID 1919969). Note: nearly all actives have a fitted effect of over 35% in size. Note: potency is the fitted concentration of half-maximal effect.
The target in experiment [3] is Gonadotropin-releasing hormone receptor (Homo sapiens) (UniProt P30968). Kind of experiment: Human gonadotropin-releasing hormone receptor (GnRHR) small molecule agonists, calcium flux assay in GnRHR-HEK293 cells (AID 1920063). Note: nearly all actives have a fitted effect of over 35% in size. In a few lines:
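Agonist mode: compounds at 15 concentrations, in triplicate, went onto calcium dye-loaded GnRHR-HEK293 cells. Intracellular calcium was then followed as 480/540 nm fluorescence at 1 s intervals over 3 min.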

Experiment [4] addresses KiSS-1 receptor (Homo sapiens) (UniProt Q969F8). The experiment in a line: Human kisspeptin (KISS1R) small molecule agonists, calcium flux assay in KISS1R-HEK293 cells (AID 1920064; active = well fitted curve in the direction sought with a large enough effect in the repeat runs; an effect the other way counts as inactive or inconclusive). The method in brief: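 Agonist mode: intracellular calcium rise tracked at 1 s intervals over 3 min (480/540 nm) immediately after compound addition to dye-loaded KISS1R-HEK293 stable cells. Each compound tested at 15 concentrations in triplicate.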

Experiment [5] in a line: G protein-coupled receptor (GPCR) small molecule agonists, calcium flux assay: HEK293 wild type cell line counter screen (AID 1920065). The method in brief:
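Calcium flux counter screen: compound added in agonist mode at 15 concentrations in triplicate to dye-loaded parental HEK293 cells. Fluorescence (480/540) read kinetically for 3 min; ATP served as positive control.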

The nature of experiment [6]: p53 small molecule agonists, cell-based qHTS assay with human liver microsomes: qHTS cell viability counter screen (AID 1963579). Note: nearly all actives have a fitted effect of over 45% in size. In a few lines: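 Metabolically activated exposure: compounds, human liver microsomes and NADPH (0.5 mg/mL final apiece) were added to p53RE-bla cells seeded 5 h earlier, left 16 h at 37 C, and then assessed for viability by CellTiter-Glo luminescence.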

Experiment [7] can be described thus: p53 small molecule agonists, cell-based qHTS assay with rat liver microsomes: qHTS cell viability counter screen (AID 1963580). Note: nearly all actives have a fitted effect of over 45% in size. Note: potency is the fitted concentration of half-maximal effect. The method in brief:
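Cytotoxicity counter screen: intracellular ATP read by CellTiter-Glo luminescence in the p53 reporter wells. HCT-116 p53RE-bla cells were treated for 16 h at 37 C alongside rat liver microsomes and NADPH, each 0.5 mg/mL final.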

The nature of experiment [8]: p53 small molecule agonists, cell-based qHTS assay: qHTS cell viability counter screen (AID 1963581). Note: nearly all actives have a fitted effect of over 45% in size. Note: potency is the fitted concentration of half-maximal effect. In a few lines: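 Counter screen read by CellTiter-Glo luminescence (ATP content, 30 min at room temperature), run in the same wells as the beta-lactamase reporter read. HCT-116 p53RE-bla cells saw compounds for 16 h at 37 C.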
The nature of experiment [9]: p53 small molecule agonists, cell-based qHTS assay (AID 1963582; active = well fitted activation curve with a large enough effect in the signal ratio in the repeat runs, not every such curve was filed as active; the % refers to the signal ratio). The method in brief:
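Read-out is beta-lactamase FRET fluorescence after 2 h at room temperature with LiveBLAzer B/G substrate. p53 response element-bla cells were treated 16 h at 37 C with compounds in DMSO, added 5 h after seeding.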

Experiment [10] concerns the target 5-hydroxytryptamine receptor 2A (Homo sapiens) (UniProt P28223). The experiment in a line: 5-hydroxytryptamine receptor 2A (HTR2A) small molecule antagonists, cell-based qHTS assay (AID 1963586). Note: nearly all actives have a fitted effect of over 45% in size. The method in brief:
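CHO cells stably expressing human HTR2A were plated for 18 h at 37 C, then loaded with calcium dye for 1 h. Compounds were preincubated 5 min at room temperature before DOI (4 nM solution) was added. Kinetic fluorescence was read for 3 min.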

Experiment [11] has the same target. The experiment in a line: 5-hydroxytryptamine receptor 2A (HTR2A) small molecule agonists, cell-based qHTS assay (AID 1963587). Note: nearly all actives have a fitted effect of over 30% in size. In a few lines:
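Kinetic calcium-flux fluorescence (2 min, 1 sec intervals) after compound addition in agonist mode. HTR2A-CHO cells were cultured 18 h, then dye-loaded 1 h at 37 C.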

The target of experiment [12] is Muscarinic acetylcholine receptor M1 (Homo sapiens) (UniProt P11229). The experiment in a line: Cholinergic receptor muscarinic 1 (CHRM1) small molecule agonists, cell-based qHTS assay (AID 1963589). Note: nearly all actives have a fitted effect of over 35% in size. The method in brief:
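Agonist-mode calcium-flux screen: compounds at 15 concentrations, three independent runs, were pin-transferred onto dye-loaded human CHRM1-CHO cells. Fluorescence was then recorded kinetically every second over minutes.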

Experiment [13] in a line: cAMP Responsive Elements (CRE) small molecule agonists, cell-based qHTS assay (AID 1963590). In a few lines:
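Agonist mode: compound added to CRE-bla HEK 293T cells (2,000/well, 18 h after plating) for 3 h at 37 C/5% CO2. Reporter activity detected via FRET beta-lactamase substrate, 2 h room-temperature loading.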

Experiment [14] in a line: cAMP Responsive Elements (CRE) small molecule antagonists, cell-based qHTS assay (AID 1963591; active = well fitted inhibition curve with a large enough effect in the signal ratio in the repeat runs, not every such curve was filed as active; the % refers to the signal ratio). In a few lines:
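Antagonist mode: compounds are added alongside the adenylyl cyclase activator NKH477 (0.25 uM final) to CRE-bla HEK293T cells for 3 h. LiveBLAzer FRET substrate, 2 h at room temperature, reports bla expression.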

Experiment [15] deals with Beta-2 adrenergic receptor (Homo sapiens) (UniProt P07550). The experiment in a line: Adrenergic beta2 receptor (ADRB2) small molecule antagonists, cell-based qHTS assay (AID 1963592). Note: series mostly up to about 92 µM; nearly all actives have a fitted effect of over 50% in size. The method in brief: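 Assay format: CHO-ADRB2 cells, 18-20hr seeding at 37C/5% CO2, then compound plus 1nM isoproterenol agonist mix for 0.5hr RT. Homogeneous time-resolved fluorescence cAMP detection after 1hr, expressed as 665/615 nm ratio.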
Sequence of Beta-2 adrenergic receptor (Homo sapiens) (P07550 whole entry, looked up): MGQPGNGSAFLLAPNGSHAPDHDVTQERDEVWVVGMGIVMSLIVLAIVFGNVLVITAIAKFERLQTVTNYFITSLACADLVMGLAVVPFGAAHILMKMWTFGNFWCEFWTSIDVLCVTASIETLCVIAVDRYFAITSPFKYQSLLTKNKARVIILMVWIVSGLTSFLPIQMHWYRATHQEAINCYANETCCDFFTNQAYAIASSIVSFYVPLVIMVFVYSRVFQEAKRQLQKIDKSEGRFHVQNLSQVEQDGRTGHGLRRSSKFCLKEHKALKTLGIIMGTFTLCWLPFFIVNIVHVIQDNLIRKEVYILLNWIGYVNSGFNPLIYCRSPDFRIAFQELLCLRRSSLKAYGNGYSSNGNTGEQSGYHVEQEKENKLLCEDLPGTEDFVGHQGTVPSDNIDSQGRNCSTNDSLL

For experiment [16] the target is unchanged. Kind of experiment: Adrenergic beta2 receptor (ADRB2) small molecule agonists, cell-based qHTS assay (AID 1963593).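 Note: CHO cells stably overexpressing human ADRB2.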 The method in brief: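 CHO cells stably over-expressing ADRB2 were plated overnight at 37C, then dosed with compounds plus a stimulation mix containing 100uM IBMX and 25uM Ro-20-1724 for 0.5hr at room temperature. cAMP was measured by HTRF competition, 1hr.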

For experiment [17], the target named is D(2) dopamine receptor (Homo sapiens) (UniProt P14416). Kind of experiment: Dopamine D2 receptor (DRD2) small molecule agonists, cell-based qHTS assay (AID 1963594). Note: nearly all actives have a fitted effect of over 35% in size. In a few lines:
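cAMP accumulation in DRD2-HEK293 cells measured by HTRF after 1 h detection; compounds added 10 min before NKH477 (200nM […]) forskolin-analogue stimulation, 30 min at room temperature, with Ro20-1724 present at 0.1 mM final.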

For experiment [18] the target is unchanged. The experiment in a line: Dopamine D2 receptor (DRD2) small molecule antagonists, cell-based qHTS assay (AID 1963595; active = well fitted inhibition curve with a large enough effect in the signal ratio in the repeat runs, with a control signal flat; the % refers to the signal ratio). In a few lines: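 HEK293 cells stably expressing DRD2 were preincubated with 0.1 mM Ro20-1724, then with compound for 10 min at room temperature. Cells were stimulated with 200 nM NKH477 plus 12 nM quinpirole for 30 min, and cAMP was read by HTRF.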

Experiment [19] deals with Muscarinic acetylcholine receptor M1 (Homo sapiens) (UniProt P11229). The experiment in a line: Cholinergic receptor muscarinic 1 (CHRM1) small molecule antagonists, cell-based qHTS assay (AID 1963588). Note: nearly all actives have a fitted effect of over 40% in size. The method in brief: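 Compounds were tested at 15 concentrations in three independent runs. Dye-loaded CHRM1-CHO cells were exposed 5 min at room temperature before stimulation by acetylcholine added at 50nM. Intracellular calcium was read kinetically on FDSS for 3 min.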
Sequence of Muscarinic acetylcholine receptor M1 (Homo sapiens) (P11229 whole entry, looked up): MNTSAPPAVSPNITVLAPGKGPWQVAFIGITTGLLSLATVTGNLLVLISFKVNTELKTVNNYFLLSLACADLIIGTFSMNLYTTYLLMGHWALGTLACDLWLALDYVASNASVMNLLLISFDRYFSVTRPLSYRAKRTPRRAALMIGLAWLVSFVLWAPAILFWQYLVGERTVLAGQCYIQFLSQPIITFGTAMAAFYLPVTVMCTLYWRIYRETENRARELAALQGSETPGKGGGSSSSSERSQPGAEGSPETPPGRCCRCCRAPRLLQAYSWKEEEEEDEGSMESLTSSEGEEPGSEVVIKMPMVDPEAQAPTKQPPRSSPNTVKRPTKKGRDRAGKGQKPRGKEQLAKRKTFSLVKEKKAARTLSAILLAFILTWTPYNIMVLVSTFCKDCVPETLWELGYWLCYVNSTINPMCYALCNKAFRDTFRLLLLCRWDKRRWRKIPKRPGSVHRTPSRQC

Experiment [20] can be described thus: p53 small molecule agonists, cell-based qHTS assay with rat liver microsomes (AID 1963578). In a few lines: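 Agonist mode in p53RE-bla reporter cells, with compounds co-incubated 16 h at 37 C alongside 0.5 mg/mL rat liver microsomes and 0.5 mg/mL NADPH (final), followed by a 2 h LiveBLAzer detection step.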

Where “and” joins values, the source holds several entries; their conditions need not be identical. Equal entries are not always repeated. Results filed as inconclusive are left out. More than one record can exist for a structure, and the calls need not agree. Calls of active or inactive are those of the source. Unless noted, calls come from the whole dose curve.

Sequence of Gonadotropin-releasing hormone receptor (Homo sapiens) (P30968 whole entry, looked up): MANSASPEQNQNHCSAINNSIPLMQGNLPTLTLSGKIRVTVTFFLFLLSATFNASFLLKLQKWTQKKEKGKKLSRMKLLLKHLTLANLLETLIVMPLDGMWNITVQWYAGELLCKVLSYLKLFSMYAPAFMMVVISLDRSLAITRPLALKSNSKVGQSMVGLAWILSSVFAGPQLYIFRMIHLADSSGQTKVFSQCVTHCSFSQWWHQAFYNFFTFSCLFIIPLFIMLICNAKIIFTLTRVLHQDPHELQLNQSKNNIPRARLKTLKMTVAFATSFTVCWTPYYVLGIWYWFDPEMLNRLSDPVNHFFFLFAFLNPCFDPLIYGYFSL
Sequence of 5-hydroxytryptamine receptor 2A (Homo sapiens) (P28223 whole entry, looked up): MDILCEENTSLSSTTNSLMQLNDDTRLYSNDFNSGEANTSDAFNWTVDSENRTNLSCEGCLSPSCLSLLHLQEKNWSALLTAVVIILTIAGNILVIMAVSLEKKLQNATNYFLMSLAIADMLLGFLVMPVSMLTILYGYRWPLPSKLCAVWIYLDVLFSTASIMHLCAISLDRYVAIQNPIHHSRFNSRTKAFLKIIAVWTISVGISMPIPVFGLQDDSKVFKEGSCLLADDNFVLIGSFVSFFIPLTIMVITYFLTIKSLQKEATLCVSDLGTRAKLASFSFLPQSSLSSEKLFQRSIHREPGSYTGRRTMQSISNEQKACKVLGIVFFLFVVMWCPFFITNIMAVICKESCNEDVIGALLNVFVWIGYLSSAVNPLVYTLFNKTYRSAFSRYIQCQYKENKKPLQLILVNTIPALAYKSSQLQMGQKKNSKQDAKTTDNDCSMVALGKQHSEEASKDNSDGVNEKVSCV
Sequence of D(2) dopamine receptor (Homo sapiens) (P14416 whole entry, looked up): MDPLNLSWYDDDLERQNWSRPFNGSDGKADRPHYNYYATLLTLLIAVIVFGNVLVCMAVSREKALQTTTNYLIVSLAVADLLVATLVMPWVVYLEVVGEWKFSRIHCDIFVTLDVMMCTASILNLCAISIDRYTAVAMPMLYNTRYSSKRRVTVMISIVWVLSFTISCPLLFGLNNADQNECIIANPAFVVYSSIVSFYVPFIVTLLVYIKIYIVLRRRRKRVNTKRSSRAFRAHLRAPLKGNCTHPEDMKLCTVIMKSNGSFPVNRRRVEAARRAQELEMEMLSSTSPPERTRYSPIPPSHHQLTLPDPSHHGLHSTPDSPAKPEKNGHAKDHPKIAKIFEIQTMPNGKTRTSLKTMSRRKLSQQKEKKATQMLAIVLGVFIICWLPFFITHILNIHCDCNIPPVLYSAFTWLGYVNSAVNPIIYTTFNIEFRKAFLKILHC
Sequence of KiSS-1 receptor (Homo sapiens) (Q969F8 whole entry, looked up): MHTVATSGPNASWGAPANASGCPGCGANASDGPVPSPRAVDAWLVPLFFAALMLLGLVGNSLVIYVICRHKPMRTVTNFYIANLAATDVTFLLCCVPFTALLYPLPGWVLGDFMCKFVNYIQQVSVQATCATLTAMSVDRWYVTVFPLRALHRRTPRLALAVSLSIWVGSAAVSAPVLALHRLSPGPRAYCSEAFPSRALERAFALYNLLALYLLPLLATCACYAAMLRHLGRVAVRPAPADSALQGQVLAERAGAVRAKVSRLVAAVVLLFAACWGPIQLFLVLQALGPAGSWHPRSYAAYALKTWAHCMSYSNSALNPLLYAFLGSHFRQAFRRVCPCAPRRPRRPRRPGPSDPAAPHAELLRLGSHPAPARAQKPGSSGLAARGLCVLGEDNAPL

With `COP(=S)(OC)SCN1C(=O)c2ccccc2C1=O`, the Potency result in experiment [1], in experiment [3], in experiment [4], in experiment [5], in experiment [6] and in experiment [7] was “inactive” each time. The Potency entry in experiment [8], in [9], in [10], in experiment [11], in [12] and in experiment [13] was “inactive” in each case. Further, the Potency entry in [14], in experiment [15], in experiment [16], in experiment [17] and in experiment [18] was “inactive” each time. Moreover, the Potency in [2] was 61.6 µM (active) and 68.6 µM (active) and inactive.

On to `COP(=S)(OC)Oc1ccc([N+](=O)[O-])cc1`, for which the Potency entry in experiment [1], in [2], in experiment [3], in experiment [4], in experiment [5] and in experiment [6] was “inactive” throughout. In addition, the Potency result in experiment [7], in [8], in experiment [9], in experiment [10], in experiment [11] and in experiment [19] was “inactive” each time. Moreover, the Potency entry in [13], in experiment [14], in experiment [15], in experiment [16], in [17] and in [18] was “inactive” each time.

Regarding `CCCCCCCCCCCC(=O)O`, the Potency result in [1], in experiment [2], in [3], in [4], in experiment [5] and in experiment [6] was “inactive” throughout. The Potency entry in [7], in [8], in experiment [10], in experiment [11], in [19] and in [12] was “inactive” throughout. Further, the Potency result in experiment [13], in experiment [14], in [15], in experiment [16] and in [18] was “inactive” throughout.

For the compound `CCOP(=S)(OCC)SCCSCC`, the Potency result in experiment [1], in [2], in experiment [3], in experiment [4], in experiment [5] and in [6] was “inactive” each time. Besides, the Potency result in experiment [7], in [8], in [9], in [10], in [11] and in experiment [19] was “inactive” in each case. In addition, the Potency entry in [13], in experiment [14], in experiment [15], in [16], in [17] and in experiment [18] was “inactive” in each case.

For the compound `C[C@]12CC[C@H]3[C@@H](CC[C@@]45O[C@@H]4C(O)=C(C#N)C[C@]35C)[C@@H]1CC[C@@H]2O`, the Potency result in experiment [1], in experiment [3], in [4], in [5], in [20] and in experiment [7] was “inactive” in each case. For the same compound, the Potency result in experiment [8], in experiment [10], in experiment [11], in [19], in experiment [12] and in experiment [15] was “inactive” each time. Besides, the Potency entry in [16], in experiment [17] and in [18] was “inactive” throughout. The Potency in experiment [2] was 68.6 µM (active) and inactive.

Regarding `CCC[CH2][Sn]([Cl])([Cl])[CH2]CCC`, the Potency was 1.23 µM (active) and 2.17 µM (active) in experiment [1]; 492 nM (active) and 969 nM (active) in experiment [2]; 18.5 µM (active) and 45.8 µM (active) in experiment [7]; 3.28 µM (active) and 4.08 µM (active) in [8]. The Potency result in experiment [3], in experiment [4], in experiment [5], in [20], in experiment [10] and in experiment [11] was “inactive” in each case. Besides, the Potency entry in [19], in experiment [12], in [15], in experiment [17] and in [18] was “inactive” in each case.

For `O=C(O)C(Cl)Cl`, the Potency entry in [1], in experiment [2], in [3], in experiment [4], in [5] and in experiment [6] was “inactive” in each case. Further, the Potency entry in experiment [7], in experiment [8], in experiment [10], in experiment [11], in experiment [19] and in [12] was “inactive” in each case. Also, the Potency result in [13], in [14], in [15], in [16] and in [18] was “inactive” throughout.

The values are drawn from PubChem BioAssay (Tox21).
